Measurements taken from PubChem BioAssay (NCATS).
Results filed as inconclusive are left out. Active and inactive are the calls of the source. Calls follow the shape of the dose curve; as a rule, active = well fitted curve in the direction sought with a large enough effect; inconclusive = small, poorly fitted or top-dose-only effect, or another doubt; inactive = no such curve, though single readings can be large; an effect the other way counts as inactive or inconclusive.

Tests used:
[1] = qHTS assay for measurement of the activity of small molecule inhibitors on Zika virus induced Caspase-3 activity in human iPSC derived neural progenitor cells (hNPCs) (AID 1224857); also: nearly all actives have a fitted effect of over 65% in size
Outline: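 Caspase-3/7 induction by a 6-hour ZIKV infection was quantified with a luminescent Caspase-Glo 3/7 reagent incubated 30 minutes at room temperature. Compounds were preincubated with hNPCs for 1 hour; inhibition was calculated against uninfected and infected control wells.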

[2] = qHTS assay to identify small molecule inhibitors of chordoma cells - UCH-1 (AID 1259355); also: nearly all actives have a fitted effect of over 55% in size
Outline: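 Screening used approved and investigational drugs in 15-point titration against 800 seeded cells per well. A fixed combination of auranofin with camptothecin, doxorubicin, rubitecan and topotecan followed compound addition, and growth was scored by CellTiter-Glo after 48hr.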

[3] = qHTS assay to identify small molecule inhibitors of chordoma cells - UCH-2 (AID 1259356); also: series mostly up to about 46 µM
[4] = P-glycoprotein substrates identified in KB-8-5-11 adenocarcinoma cell line, qHTS therapeutic library screen (AID 1346987); details: outcome: dose series up to 44.5 µM; also: series mostly up to about 44 µM; nearly all actives have a fitted effect of over 65% in size
Outline: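 Compounds are pinned in dose-response onto KB-8-5-11 cells (500 cells/well, colchicine-free medium) and left 72 h at 37 degree C. CellTiter-Glo luminescence then yields AC50 values.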

[5] = NS1 protein of Zika virus - qHTS assay to identify small molecule inhibitors in human HEK 293 cells (AID 1347053); also: series mostly up to about 46 µM; nearly all actives have a fitted effect of over 55% in size
Outline: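 Readout was TR-FRET using paired anti-NS1 antibodies after 24 h infection of HEK 293 cells with ZIKV MR766 (MOI = 0.5). Compound preceded virus by 1 h; reduced signal reflects lower NS1 expression.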

[6] = qHTS of pediatric cancer cell lines to identify multiple opportunities for drug repurposing: Primary screen for TC32 cells (AID 1347089); also: nearly all actives have a fitted effect of over 60% in size
Outline: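 In the primary qHTS, MIPE compounds were tested at 11 concentrations (0.78 nM to 46 µM) and NPC compounds at 8 (0.59 nM to 46 µM) on TC32 cells for 48 h. CellTiter-Glo luminescence gave viability.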

[7] = qHTS of pediatric cancer cell lines to identify multiple opportunities for drug repurposing: Primary screen for DAOY cells (AID 1347090); also: series mostly up to about 46 µM; nearly all actives have a fitted effect of over 55% in size
Outline: (§1)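 Viability measured as metabolically active cells via CellTiter-Glo luminescence following 48 hours of compound exposure, 11-point dilutions in confirmatory testing. 500-1,000 cells/well plated 5 hours before dosing; controls were DMSO and 2.3 µM bortezomib.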

[8] = qHTS of pediatric cancer cell lines to identify multiple opportunities for drug repurposing: Primary screen for SJ-GBM2 cells (AID 1347091)
Outline: as §1

[9] = qHTS of pediatric cancer cell lines to identify multiple opportunities for drug repurposing: Primary screen for A673 cells (AID 1347092); also: nearly all actives have a fitted effect of over 45% in size
Outline: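 48 h compound exposure, A673, 500-1,000 cells/well, 37 degrees C/5% CO2. MIPE: 11-point, 0.78 nM-46 µM; NPC: 8-point, 0.59 nM-46 µM (final). Readout CellTiter-Glo luminescence after 15 min RT.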

[10] = qHTS of pediatric cancer cell lines to identify multiple opportunities for drug repurposing: Primary screen for SK-N-MC cells (AID 1347093); also: series mostly up to about 46 µM
Outline: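 Metabolically active cells were quantified by ATP-dependent luminescence (CellTiter-Glo, 15 min at room temperature) following 48 h treatment. Cells had been plated at 500-1,000 per well and settled for 5 h beforehand.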

[11] = qHTS of pediatric cancer cell lines to identify multiple opportunities for drug repurposing: Primary screen for BT-37 cells (AID 1347094); also: series mostly up to about 57 µM
Outline: (§2)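 Viability was measured as metabolically active cells after 48 hours of treatment, read by CellTiter-Glo luminescence. Compounds were tested at multiple final concentrations, giving concentration-response curves.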

[12] = qHTS of pediatric cancer cell lines to identify multiple opportunities for drug repurposing: Primary screen for U-2 OS cells (AID 1347096); also: nearly all actives have a fitted effect of over 50% in size
Outline: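 Viability after 48 h compound treatment at 37C, 500-1,000 cells/well, read as ATP luminescence with CellTiter-Glo. Primary screens used 11-point (MIPE, 0.78 nM-46 µM) or 8-point (NPC, 0.59 nM-46 µM) final concentrations; follow-up screens used 11-point dilutions.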

[13] = qHTS of pediatric cancer cell lines to identify multiple opportunities for drug repurposing: Primary screen for Saos-2 cells (AID 1347097); also: nearly all actives have a fitted effect of over 40% in size
Outline: as §2

[14] = qHTS of pediatric cancer cell lines to identify multiple opportunities for drug repurposing: Primary screen for SK-N-SH cells (AID 1347098);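 also: DMSO served as neutral control and bortezomib at 2.3 µM as positive control; nearly all actives have a fitted effect of over 65% in size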
Outline: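 Cells (500-1,000/well) rested 5 h, then received compounds for 48 h; metabolically active cells were measured by CellTiter-Glo luminescence. Final concentrations spanned up to 46 µM (MIPE, 11-point) or 0.59 nM-46 µM (NPC, 8-point) in primary screens, 11-point in follow-ups.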

[15] = qHTS of pediatric cancer cell lines to identify multiple opportunities for drug repurposing: Primary screen for NB-EBc1 cells (AID 1347095)
Outline: as §2

Measured: Potency

Cc1ccc(S(=O)(=O)NC(=O)NC2CCCCCCC2)cc1
inactive: [1] | [2] | [3] | [4] | [5] | [6] | [7] | [8] | [9] | [10] | [11] | [12] | [13] | [14]

CCOC(N)=O
inactive: [1] | [2] | [3] | [4] | [5] | [6] | [7] | [8] | [9] | [10] | [11] | [15] | [12] | [13] | [14]

CC(C)(C)C(=O)OCOC(=O)[C@@H]1N2C(=O)[C@@H](NC(=O)[C@H](N)c3ccccc3)[C@H]2SC1(C)C
inactive: [1] | [2] | [3] | [4] | [5] | [7] | [8] | [9] | [10] | [11] | [15] | [12] | [13] | [14]

O=C(Cn1ccnc1[N+](=O)[O-])NCc1ccccc1
inactive: [1] | [2] | [3] | [4] | [5] | [7] | [8] | [9] | [10] | [11] | [12] | [13] | [14]

NS(=O)(=O)c1cc2c(cc1C(F)(F)F)NCNS2(=O)=O
inactive: [1] | [2] | [3] | [4] | [5] | [6] | [7] | [8] | [10] | [11] | [15] | [12] | [13] | [14]

OC(CCN1CCCC1)(c1ccccc1)C1CCCCC1 (configuration not stated)
inactive: [1] | [2] | [3] | [4] | [5] | [6] | [7] | [8] | [9] | [10] | [11] | [15] | [12] | [14]

C[n+]1ccccc1/C=N/O
inactive: [1] | [2] | [3] | [4] | [5] | [6] | [7] | [8] | [9] | [10] | [11] | [15] | [12] | [13] | [14]

CCN(CC)C(=O)c1cccc(C)c1
inactive: [1] | [2] | [3] | [5] | [7] | [8] | [9] | [10] | [11] | [12] | [13]

CCOC(=O)[C@H](CCc1ccccc1)N[C@@H](C)C(=O)N1Cc2cc(OC)c(OC)cc2C[C@H]1C(=O)O
inactive: [1] | [2] | [3] | [4] | [5] | [6] | [7] | [8] | [10] | [11] | [15] | [12] | [13] | [14]

CC[N+](C)(CC)CCOC(=O)C1c2ccccc2Oc2ccccc21
inactive: [1] | [2] | [3] | [4] | [5] | [6] | [7] | [8] | [9] | [10] | [11] | [12] | [13]
